In the supplement of paper PMC13380429:

Tested on: Vero E6 infected with SARS-CoV-2
Experiment: inhibition of SARS-CoV-2 cytopathic effect; higher = more antiviral protection, active = above 15
Details: 48 h

Measured: inhibition of SARS-CoV-2 cytopathic effect

CO/N=C(\C(=O)N[C@@H]1C(=O)N2C(C(=O)[O-])=C(C[n+]3ccn4ncccc43)CS[C@H]12)c1nsc(N)n1 [cefozopran]
inactive: 1 nM -1.88% | 8.33 nM 1.38% | 100 nM -0.43% | 833.33 nM -0.82% | 10000 nM -0.02%

C=CCc1ccc(O)c(-c2cc(CC=C)ccc2O)c1 [magnolol]
inactive: 1 nM -1.26% | 8.33 nM 1.55% | 100 nM 1.32% | 833.33 nM -2.87% | 10000 nM -1.19%

CC1(C)CCC[C@]2(C)[C@H]3CC(=O)O[C@]3(C)CC[C@@H]12 [Sclareolide (Norambreinolide)]
inactive: 1 nM -2.36% | 8.33 nM 3.53% | 100 nM 6.06% | 833.33 nM 2.01% | 10000 nM 1.5%

CN(C)c1ccc2nc3ccc(=[N+](C)C)cc-3sc2c1 [methylene-blue]
inactive: 1 nM -2.26% | 8.33 nM -2.37% | 100 nM -2.19% | 833.33 nM 8.6% | 10000 nM -7.29%

Nc1ncnc2c1ncn2[C@@H]1O[C@H](C[C@@H](N)CC[C@H](N)C(=O)O)[C@@H](O)[C@H]1O [sinefungin]
inactive: 1 nM -10.5% | 8.33 nM -10.2% | 100 nM -10% | 833.33 nM -7.77% | 10000 nM -7.24%

Cn1c(COc2ccc(CC3SC(=O)NC3=O)cc2)nc2ccccc2c1=O (stereo not given) [balaglitazone]
inactive: 1 nM -1.69% | 8.33 nM -0.56% | 100 nM -0.1% | 833.33 nM -2.45% | 10000 nM -7.04%

C=CC(=O)Nc1cccc(Oc2nc(Nc3ccc(N4CCN(C)CC4)cc3OC)ncc2Cl)c1
inactive: 1 nM -1.07% | 8.33 nM 3.52% | 100 nM -0.84% | 833.33 nM -9.12% | 10000 nM -11.8%

CCCCN1CCCC1CNC(=O)c1cc(C#N)c2ccccc2c1OC (stereo not given) [nafadotride]
inactive: 1 nM -1.44% | 8.33 nM -0.63% | 100 nM -0.23% | 833.33 nM 0.59% | 10000 nM 0.87%

CCCCCC(=O)O[C@]1(C(C)=O)CC[C@H]2[C@@H]3CCC4=CC(=O)CC[C@]4(C)[C@H]3CC[C@@]21C [17-hydroxyprogesterone-caproate]
inactive: 1 nM -1.12% | 8.33 nM 1.14% | 100 nM 1.12% | 833.33 nM 1.58% | 10000 nM 5.84%

Nc1nccc(Oc2ccc(NC(=O)c3c[nH]cc(-c4ccc(F)cc4)c3=O)cc2F)c1Cl [metatinib]
inactive: 1 nM 0.06% | 8.33 nM 0.76% | 100 nM 0.97% | 833.33 nM 4.29% | 10000 nM -2.56%

c1ccc(N2CCN(Cc3nc4ccccc4[nH]3)CC2)nc1
inactive: 1 nM 3.44% | 8.33 nM 2.21% | 100 nM -0.12% | 833.33 nM 0.36% | 10000 nM -0.76%

COc1ccc(-c2cc(C(F)F)nn2-c2ccc(S(N)(=O)=O)cc2)cc1F [deracoxib]
inactive: 1 nM 2.3% | 8.33 nM -0.35% | 100 nM 3.5% | 833.33 nM 2.29% | 10000 nM 2.18%

Cc1nnc(C[C@@H]2C=C(c3ccc(Cl)cc3)c3ccccc3-n3c(C)nnc32)o1
inactive: 1 nM 1.71% | 8.33 nM 0.46% | 100 nM 2.65% | 833.33 nM -4.91% | 10000 nM -11.7%

Nc1ncnc2c1ncn2[C@@H]1O[C@@H]2COP(=O)(O)O[C@H]2[C@H]1O [cyclic-AMP]
inactive: 1 nM 3.59% | 8.33 nM -0.53% | 100 nM -1.76% | 833.33 nM -5.14% | 10000 nM 0.34%

CCOC(=O)C1=C(C)NC(C)=C(C(=O)OC)[C@@H]1c1cccc([N+](=O)[O-])c1 (racemic) [nitrendipine]
inactive: 1 nM 1.59% | 8.33 nM 0.33% | 100 nM -3.74% | 833.33 nM -0.45% | 10000 nM 4.26%

Nc1nc(=O)c2nc(CNc3ccc(C(=O)N[C@@H](CCC(=O)O)C(=O)O)cc3)cnc2[nH]1 [folic-acid]
inactive: 1 nM -1.27% | 8.33 nM 1.24% | 100 nM 0.24% | 833.33 nM 1.38% | 10000 nM -0.44%

C/C=C(/C(=C/C)c1ccc(O)cc1)c1ccc(O)cc1 [dienestrol]
inactive: 1 nM 2% | 8.33 nM -0.9% | 100 nM -0.85% | 833.33 nM 0.84% | 10000 nM 1.6%

CCOc1cn(-c2ccc(F)cc2C)nc1C(=O)Nc1ccc(Oc2ccnc3cc(OC)c(OC)cc23)c(F)c1
inactive: 1 nM -0.58% | 8.33 nM -1.4% | 100 nM -1.89% | 833.33 nM 0.24% | 10000 nM -1.4%

Cc1cnc(C(=O)N[C@H]2CCCCC/C=C\[C@@H]3C[C@@]3(C(=O)NS(=O)(=O)C3CC3)NC(=O)[C@@H]3C[C@@H](Oc4nc5ccccc5c5ccccc45)CN3C2=O)cn1 [paritaprevir]
inactive: 1 nM -1.75% | 8.33 nM -2.06% | 100 nM -0.72% | 833.33 nM 0.24% | 10000 nM 1.71%
